Screens as filed in PubChem.
INS-1E GSIS act: primary screen for activators of insulin secretion dependent on glucose, INS-1E cells, GLuc reporter luminescence. activation, % at 16.6 µM. hit rate 0.61% among 370,000. INS-1E GLuc reporter insulin secretion, 2-3 h. AID 743287;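 active = lowest replicate activation of at least 40%, so every replicate reaches that level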;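 note: 0% = median of neutral control wells and 100% = median of IBMX positive control wells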
AF4-AF9 inh: inhibitors of human MLL-AF4/AF9 interaction; P42568; AlphaScreen, biotin-AF4 peptide binding to FLAG-AF9; inhibition, % at 10 µM; hit rate 0.47% among 350,000; AID 651704;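 active = every replicate reaching a set inhibition limit, whatever the replicate mean, cut at about 25% in these data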;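 note: 0% = plate neutral control median and 100% = total signal loss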
Target sequence (P42568 whole entry, looked up): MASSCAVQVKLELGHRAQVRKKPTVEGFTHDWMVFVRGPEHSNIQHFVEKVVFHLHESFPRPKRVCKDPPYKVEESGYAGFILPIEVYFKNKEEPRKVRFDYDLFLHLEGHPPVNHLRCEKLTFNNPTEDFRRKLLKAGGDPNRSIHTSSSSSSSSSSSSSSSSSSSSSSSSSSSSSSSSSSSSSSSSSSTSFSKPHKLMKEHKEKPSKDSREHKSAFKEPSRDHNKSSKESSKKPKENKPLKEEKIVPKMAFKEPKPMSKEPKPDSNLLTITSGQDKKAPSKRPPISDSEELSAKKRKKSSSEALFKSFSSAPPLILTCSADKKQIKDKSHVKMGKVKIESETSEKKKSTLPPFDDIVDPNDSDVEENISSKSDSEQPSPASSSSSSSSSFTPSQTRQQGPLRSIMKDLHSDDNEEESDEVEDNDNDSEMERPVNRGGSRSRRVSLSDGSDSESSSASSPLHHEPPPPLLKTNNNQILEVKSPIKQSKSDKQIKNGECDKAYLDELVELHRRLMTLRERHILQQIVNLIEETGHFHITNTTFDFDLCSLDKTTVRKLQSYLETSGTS
NSD2 inh: blocks human histone methyltransferase NSD2. O96028. NSD2 peptide methylation, AlphaScreen, 120 min. inhibition, % at 12.5 µM. hit rate 0.54% among 310,000. AID 743445; in the data active = inhibition above about 50%
Env fusion inh: blocks HIV Env-driven cell-cell fusion; inhibition, % at 12.3 µM; hit rate 1.1% among 360,000; HeLa-JRFL Env/CEM21 cell fusion, luciferase; AID 651610;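 active = mean replicate inhibition score of at least 50 and every replicate individually at or above 50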;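 note: 0% = plate neutral controls and 100% = maraviroc near 300 nM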
PGC1a acetyl inh: PGC1a acetylation modulation, inhibitor mode. U2OS PGC1a acetylation, AlphaScreen anti-acetyl-lysine; with virally co-expressed GCN5 acetyltransferase. hit rate 0.17% among 350,000. inhibition, % at 15.6 µM;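 active = every replicate shows inhibition of at least 40%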;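 note: 0% = neutral control wells and 100% = positive control wells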
An asterisk follows results filed as active; ? = inconclusive; . = no result shown; [ ] = remark or other dose. A selection: hits, their analogues and other compounds. The true share with any hit is near 2.1%.

SMILES	INS-1E GSIS act	AF4-AF9 inh	NSD2 inh	Env fusion inh	PGC1a acetyl inh
CCC(=O)Nc1c(C#N)c2nc3ccccc3nc2n1C1CCCCC1	.	.	0	10	.
COc1cccc(C(CNC(=O)C(c2ccccc2)c2ccccc2)N(C)C)c1 (stereo not given)	-16	4	12	-32	.
C=CC[C@@H](CC(=O)N(CCO)Cc1ccccc1)C(=O)N[C@@H](COC(=O)[C@@H](CC=C)Cc1ccc(F)cc1)Cc1ccccc1	-49	3	.	95*	-5
O=C(c1cc(Br)c(Br)s1)N1CCOCC1	16	12	-1	63*	.
CCCC#Cc1ccc2c(c1)O[C@H](CN(C)Cc1ccc3c(c1)OCO3)[C@@H](C)CN([C@H](C)CO)S2(=O)=O	-24	-5	.	18[16.7 µM]	1
CN(C[C@H](Cc1ccccc1)N(C[C@H](Cc1ccccc1)N(CCC(C)(C)C)N=O)N=O)N=O	-14	.	.	62*	-1
Cc1ccc(SCCSc2nc(N)cc(=O)[nH]2)cc1	23	1	-1	35	-15
NC(N)=N/N=C(\N=Nc1ccccc1)c1cccc2cccnc12	5	7	4	-47	5
C=C1SC(=Nc2c(C)cccc2Cl)N(C(=O)c2sc3ccccc3c2Cl)C12CCCCC2	135*	2	4	13	.
CC1CCN(S(=O)(=O)c2ccc(NC(=O)Cc3ccc(S(=O)(=O)N4CCOCC4)s3)cc2)CC1	-28	-3	-5	61*	-9
CCC(NS(=O)(=O)c1c(C)[nH]c(=O)[nH]c1=O)C12CC3CC(CC(C3)C1)C2 (stereo not given)	3	.	1	80*	1
COc1cccc(CNC2CCCC2)c1	22	4	-1	.	3
COc1ccc2oc(-c3ccncc3)cc(=O)c2c1	53*	-2	-2	30	3
Cc1ccc(C)c(S(=O)(=O)N(C(=O)c2ccncc2)c2ccc(OC(=O)c3ccncc3)cc2)c1	.	1	-1	22	44*
CNC(=O)CCC(=O)Nc1ccc(C)cc1	6	-2	-2	7	5
Cc1ccc(NC(=O)c2ccc([N+](=O)[O-])o2)c(C)c1	2	0	18	-12	-21
C=CCC[C@@H](Cc1ccc(F)cc1)C(=O)OC[C@@H](NC(=O)[C@H](CC=C)CC(=O)NCCO)C(C)(C)C	-14	.	.	102*	-13
O=C1C=CC2(C=C1)O[C@H](Cc1ccccc1)[C@@H](Cc1ccccc1)O2	35	3	.	13	?
CN(C)C=NC(=O)c1ccc(N2CCN(c3ncc(C(F)(F)F)cc3Cl)CC2)cc1	72*	.	1	.	-9
Cc1ccc(CNC(=O)CN2CCN(Cc3ccc(C)cc3)C2=O)cc1	.	.	-2	.	-20
Cc1ccc(S(=O)(=O)N(C)C[C@H]2Oc3ccc(NC(=O)Nc4ccc(C(F)(F)F)cc4)cc3CC(=O)N([C@H](C)CO)C[C@H]2C)cc1	-3	-3	.	37[16.7 µM]	3
Cc1ccc(-n2cc(CNCCCn3ccnc3C)c(-c3ccc(F)cc3)n2)cc1	44*	26*	12	14	-25
CO[C@H](CN(C)S(=O)(=O)c1cccc(Cl)c1)[C@H](C)CN([C@H](C)CO)S(=O)(=O)c1ccc(Cl)cc1	-35	-2	.	45[16.7 µM]	-11
CN(C)Cc1cn(CC[C@@H]2CC[C@H](N)[C@H](CO)O2)nn1	-4	-1	.	63*[16.7 µM]	-2
COc1ccc(NC(=O)Nc2ccc3c(c2)CC(=O)N([C@@H](C)CO)C[C@@H](C)[C@H](CN(C)Cc2ccc(C(F)(F)F)cc2)O3)cc1	-8	.	.	61*[16.7 µM]	-4
SMILES	INS-1E GSIS act	AF4-AF9 inh	NSD2 inh	Env fusion inh	PGC1a acetyl inh
Cc1nc(SCC(=O)NC2CC2)c2c(C)c(C)sc2n1	5	-10	-6	-1	.
COc1ccc(CCN2C(=O)c3[nH]nc(-c4ccccc4O)c3C2c2cccc(O)c2)cc1OC (stereo not given)	4	.	7	75*	-4
C=CCOc1c(Br)cc(CNc2ccc(NC(=O)C(C)C)c(OC)c2)cc1OC	-42	.	2	90*	4
COc1ccccc1NS(=O)(=O)c1ccc(C(=O)N2CCCCCC2)cc1	-17	1	-2	?	.
CN(C)S(=O)(=O)c1cccc(-c2csc(N/N=C/c3ccco3)n2)c1	7	.	0	-24	-2
CCN(c1ccccc1)S(=O)(=O)c1ccc(OC)c(OC)c1	55*	1	-6	.	6
Nc1ccc(-n2cnc3cc([N+](=O)[O-])ccc32)cc1	.	.	-1	.	-1
Cc1ccc(OCC(O)CNC(C)c2ccccc2)cc1C (stereo not given)	.	1	3	60*	-7
c1ccc(CCNc2ncnc3ccccc23)cc1	-27	-2	-2	53	.
O=C(CC1CC1)N[C@H]1CC[C@@H](CCNS(=O)(=O)c2ccc(Cl)cc2)O[C@@H]1CO	-1	-1	.	-1[16.7 µM]	67*
O=C(C[C@@H]1C=C[C@H](NC(=O)Nc2cc(F)ccc2F)[C@H](CO)O1)NCCCN1CCOCC1	-9	-2	.	-1[16.7 µM]	2
O=C(Nc1nc2ccccc2[nH]1)c1ccc(F)cc1	2	-25	-2	.	8
CCOC(=O)c1c(CS(=O)(=O)c2ccccc2)n(C)c2cc(Br)c(O)cc12	.	0	-2	31	-20
Cc1nnc(NC(=O)C2c3ccccc3Oc3ccccc32)s1	.	.	.	.	-6
CCOC(=O)N1CCN(S(=O)(=O)c2ccc3c4c(cccc24)C(=O)N3)CC1	42*	-1	-5	-7	.
COc1ccc(C2CC(c3ccc(OC)c(OC)c3)=NN2C(=O)c2ccccc2)cc1 (stereo not given)	67*	5	-1	-4	2
COc1ccc(S(=O)(=O)Nc2ccc3c(c2)CC(=O)N([C@@H](C)CO)C[C@H](C)[C@H](CN(C)C(=O)Nc2ccc4c(c2)OCO4)O3)cc1	4	0	.	3[16.7 µM]	0
CCOc1ccc(-c2nc(C#N)c(N3CCN(Cc4ccccc4)CC3)o2)cc1	1	53*	.	5	7
CCOc1ccc(C(=O)OCC(=O)Nc2cc(C)on2)cc1OCC	62*	.	3	-26	1
Cn1c(SCc2ccc(Cl)cc2Cl)nc(C(F)(F)F)cc1=O	65*	.	-2	-14	-1
C(=Cc1cccnc1)c1ccncc1	24	-1	-4	12	3
COc1ccc(OCC(O)CN2CCc3ccccc3C2)cc1 (stereo not given)	17	2	5	-8	-1
C[C@H](CO)N1C[C@H](C)[C@H](CN(C)S(=O)(=O)c2ccccc2)Oc2ccc(NC(=O)CCCCCC(=O)Nc3ccccc3N)cc2CC1=O	0	0	.	57*[16.7 µM]	-7
O=C(C[C@H]1C[C@@H]2c3cc(NC(=O)C4CCOCC4)ccc3O[C@@H]2[C@H](CO)O1)NCc1ccccc1	3	-1	.	83*[16.7 µM]	0
Cc1cc(C)n2c(Nc3ccc4c(c3)OCCO4)c(-c3ccccn3)nc2n1	-15	18	.	-16	.
CC(C)C[C@@]12C(=O)N(c3cccc(Cl)c3)C(=O)N1[C@H](c1ccc(Br)cc1)[C@@H]1C(=O)N(C(C)(C)C)C(=O)[C@@H]12	-10	0	.	91*	-20
C[C@H](CO)N1C[C@H](C)[C@H](CN(C)S(=O)(=O)c2ccccc2)Oc2ccc(NC(=O)NC3CCCCC3)cc2CC1=O	-15	0	.	87*	1
